Results as given in PubChem BioAssay (NCATS).
Inconclusive results are not listed. Values without a mark were called inactive. Calls of active or inactive are those of the source. Calls come from the whole dose curve; tested in HEK293 reporter line.

Assay: qHTS for Inhibitors of the Functional Ribonucleoprotein Complex (vRNP) of Lassa (LASV) Arenavirus: LASV Primary Screen - GLuc reporter signal (AID 1347082); note: nearly all actives have a fitted effect of over 60% in size
Conditions: LASV minigenome vRNP, Gaussia luciferase reporter; series mostly up to 57.5 µM; activity change, negative = inhibition: at the top concentration
% is set by controls: 0 for no effect and ±100 for the full control effect; potency is the fitted concentration of half-maximal effect.

Compound	Potency	activity change, negative = inhibition
CCN(CC)CCNC(=O)c1c(C)[nH]c(C=C2C(=O)Nc3ccc(F)cc32)c1C	44.4 µM (active)	–
CC[C@H](C)/C=C(C)/C=C/C1=CC2=CC(=O)[C@]3(C)OC(=O)[C@@H](C(C)=O)[C@@H]3C2=CO1	–	-5.57%
C/C=C/C=C/CO	–	-20.8% [at 115 µM]
CC1CCC[C@H](O)CCCCCc2cc(O)cc(O)c2C(=O)O1 (stereo not given in full)	–	2%
CCCC1CCC(=O)O1 (stereo not given)	–	3.5% [at 115 µM]
C=C(C)[C@]12C[C@@H](C)[C@@]34O[C@](Cc5ccccc5)(O[C@@H]1[C@@H]3C=C(COC(=O)Cc1ccc(O)c(OC)c1)C[C@]1(O)C(=O)C(C)=C[C@@H]41)O2	–	3.13%
CCCCC[C@H](O)/C=C/C=C/C/C=C\CCCC(=O)O	–	-30.5% [at 0.757 µM]
COc1cc2c(cc1O)C(Cc1ccc(O)cc1)NCC2 (stereo not given)	–	-20.8%
COC(=O)c1ccc2c(c1O)C(=O)c1ccccc1C2=O	–	-1.87%
C/C=C(/C)C(=O)O[C@@H]([C@H](O)c1cc2ccc(=O)oc2cc1OC)C(C)(C)O[C@@H]1O[C@H](CO)[C@@H](O)[C@H](O)[C@H]1O	–	-0.196%
CC(C)C1Oc2cc3oc(=O)ccc3cc2C1=O (stereo not given)	–	7.29%
CC1=CCC2C(C1)C2(C)C (stereo not given)	–	-33.3% [at 115 µM]
COc1ccc([C@@]23Oc4cc(OC)cc(OC)c4[C@]2(O)[C@H](O)[C@H](C(=O)N(C)C)[C@H]3c2ccccc2)cc1	–	-57.8%
Cc1c(-c2cccc3c(CCCOc4cccc5ccccc45)c(C(=O)O)n(Cc4cccnc4)c23)c(COc2ccc(N3CCN([S+](=O)([O-])N(C)C)CC3)cc2)nn1C	–	-1.2%
C=C(C=O)C[C@@H]1C[C@H](O)C2OC3C[C@]4(C)OC5/C=C\CC6OC7C(CC=CCC6OC5CCCC4OC3CC2O1)OC1CC2OC3CC(=O)OC3C[C@@H](C)C[C@@]2(C)OC1C[C@@H]7C (stereo not given in full)	–	3.04%
CC1(C)CCC[C@@](C)([C@H]2CC[C@]3(C)[C@@H]2[C@H](O)C[C@@H]2[C@@]4(C)CC[C@H](O)C(C)(C)[C@@H]4CC[C@]23C)O1	–	9.99%
COc1c(C)c2c(c(O)c1CC=C(C)CCC(=O)O)C(=O)OC2	6.11 µM (active)	–
COc1cc2c(cc1CC=C(C)C)C(=O)C[C@@H](c1ccc(O)cc1)O2	–	-5.38%
NCCC(=O)O	–	-5.45%
Cc1cnnc2ccccc12	–	-1.93%

Compound	Potency	activity change, negative = inhibition
CCOc1c2ccoc2nc2c(OC)c(OC)ccc12	–	4.03%
CC(C)OC(=O)c1ccccc1	–	0.918% [at 115 µM]
O=C(C[C@@H]1CC=CCCC(=O)O[C@H](c2ccccc2)CNC1=O)NCc1ccc(Cl)cc1	–	-4.87%
COc1cccc(OC)c1C(=O)O	–	9.26% [at 115 µM]
CC1C2CC(CC2C2CCCC(O)C2)C1(C)C (stereo not given)	–	-6.86%
C[C@@H]1O[C@@H](OC2C(O)C(OCCc3ccc(O)c(O)c3)OC(CO)C2OC(=O)/C=C/c2ccc(O)c(O)c2)[C@H](O)[C@H](O)[C@H]1O (stereo not given in full)	–	-1.26%
COc1cc(C/C=C\c2ccccc2)c(OC)cc1O	–	-1.49%
COC(=O)c1ccccc1OC	–	9% [at 115 µM]
CC(C)=CCC[C@](C)(O)C1CC[C@]2(C)C1[C@H](O)CC1[C@@]3(C)CC[C@H](O[C@@H]4O[C@H](CO)[C@@H](O)[C@H](O)[C@H]4O[C@@H]4O[C@H](CO)[C@@H](O)[C@H](O)[C@H]4O)C(C)(C)C3CC[C@]12C (stereo not given in full)	–	6.28%
COC(=O)c1ccc(N2CC3CNC(=O)C2(C(=O)OC)N3C)cc1 (stereo not given)	–	4.52%
CC/C=C\CCOC(=O)CCCCC	–	-11.7% [at 115 µM]
CC(=O)O[C@@]1(C)C[C@@H](O)[C@]2(O)C=CO[C@@H](O[C@@H]3O[C@H](CO)[C@@H](O)[C@H](O)[C@H]3O)[C@@H]21	–	3.04%
C=C1C[C@H](O)[C@@H]2[C@H](OC(=O)[C@H]2C)[C@H]2[C@H](C)[C@@H](O)C[C@@H]12	–	-8.47%
CNCCO	–	-6.54%
O=C(OCC1OC(Oc2ccc(O)cc2)C(O)C(O)C1O)c1ccccc1 (stereo not given)	–	6.07%
COc1ccc(C(=O)OC2CC3CC[C@H](C2)N3C(C)=O)cc1OC (stereo not given in full)	–	-0.235%
COc1cc2c(=O)c(-c3ccc(O)cc3)coc2cc1OC1OC(CO)C(O)C(O)C1O (stereo not given)	–	1.03%
CCCC(=O)OC	–	-14.9% [at 115 µM]
CCOC(=O)c1c(C)nc(C)c(C(=O)OCC)c1-c1ccccc1	–	1.16%
CCOC(=O)[C@H](CCc1ccccc1)N[C@@H](C)C(=O)N1CCCC1C(=O)O (stereo not given in full)	–	29.5%

Assay: qHTS for Inhibitors of the Functional Ribonucleoprotein Complex (vRNP) of Lassa (LASV) Arenavirus: Viability assay - alamar blue signal for LASV Primary Screen (AID 1347083); note: nearly all actives have a fitted effect of over 80% in size
Conditions: cell viability, alamar blue fluorescence (LASV minigenome counter-screen); series mostly up to 57.5 µM; activity change, negative = reduced viability: at the top concentration

Compound	Potency	activity change, negative = reduced viability
CCN(CC)CCNC(=O)c1c(C)[nH]c(C=C2C(=O)Nc3ccc(F)cc32)c1C	7.89 µM (active)	–
CC[C@H](C)/C=C(C)/C=C/C1=CC2=CC(=O)[C@]3(C)OC(=O)[C@@H](C(C)=O)[C@@H]3C2=CO1	–	9.13%
C/C=C/C=C/CO	–	2.85% [at 115 µM]
CC1CCC[C@H](O)CCCCCc2cc(O)cc(O)c2C(=O)O1 (stereo not given in full)	–	-9.08%
CCCC1CCC(=O)O1 (stereo not given)	–	6.95% [at 115 µM]
C=C(C)[C@]12C[C@@H](C)[C@@]34O[C@](Cc5ccccc5)(O[C@@H]1[C@@H]3C=C(COC(=O)Cc1ccc(O)c(OC)c1)C[C@]1(O)C(=O)C(C)=C[C@@H]41)O2	–	-4.5%
CCCCC[C@H](O)/C=C/C=C/C/C=C\CCCC(=O)O	–	-19.5% [at 0.757 µM]
COc1cc2c(cc1O)C(Cc1ccc(O)cc1)NCC2 (stereo not given)	–	1.46%
COC(=O)c1ccc2c(c1O)C(=O)c1ccccc1C2=O	–	5.06%
C/C=C(/C)C(=O)O[C@@H]([C@H](O)c1cc2ccc(=O)oc2cc1OC)C(C)(C)O[C@@H]1O[C@H](CO)[C@@H](O)[C@H](O)[C@H]1O	–	0.427%
CC(C)C1Oc2cc3oc(=O)ccc3cc2C1=O (stereo not given)	–	13.4%
CC1=CCC2C(C1)C2(C)C (stereo not given)	–	8.87% [at 115 µM]
COc1ccc([C@@]23Oc4cc(OC)cc(OC)c4[C@]2(O)[C@H](O)[C@H](C(=O)N(C)C)[C@H]3c2ccccc2)cc1	–	-130%
Cc1c(-c2cccc3c(CCCOc4cccc5ccccc45)c(C(=O)O)n(Cc4cccnc4)c23)c(COc2ccc(N3CCN([S+](=O)([O-])N(C)C)CC3)cc2)nn1C	–	-22.6%
C=C(C=O)C[C@@H]1C[C@H](O)C2OC3C[C@]4(C)OC5/C=C\CC6OC7C(CC=CCC6OC5CCCC4OC3CC2O1)OC1CC2OC3CC(=O)OC3C[C@@H](C)C[C@@]2(C)OC1C[C@@H]7C (stereo not given in full)	–	2.93%
CC1(C)CCC[C@@](C)([C@H]2CC[C@]3(C)[C@@H]2[C@H](O)C[C@@H]2[C@@]4(C)CC[C@H](O)C(C)(C)[C@@H]4CC[C@]23C)O1	–	2.18%
COc1c(C)c2c(c(O)c1CC=C(C)CCC(=O)O)C(=O)OC2	3.85 µM (active)	–
COc1cc2c(cc1CC=C(C)C)C(=O)C[C@@H](c1ccc(O)cc1)O2	–	14.1%
NCCC(=O)O	–	-0.831%
Cc1cnnc2ccccc12	–	0.105%

Compound	Potency	activity change, negative = reduced viability
CCOc1c2ccoc2nc2c(OC)c(OC)ccc12	–	-25.8%
CC(C)OC(=O)c1ccccc1	–	14.1% [at 115 µM]
O=C(C[C@@H]1CC=CCCC(=O)O[C@H](c2ccccc2)CNC1=O)NCc1ccc(Cl)cc1	–	0.231%
COc1cccc(OC)c1C(=O)O	–	0.131% [at 115 µM]
CC1C2CC(CC2C2CCCC(O)C2)C1(C)C (stereo not given)	–	1.15%
C[C@@H]1O[C@@H](OC2C(O)C(OCCc3ccc(O)c(O)c3)OC(CO)C2OC(=O)/C=C/c2ccc(O)c(O)c2)[C@H](O)[C@H](O)[C@H]1O (stereo not given in full)	–	-26.1%
COc1cc(C/C=C\c2ccccc2)c(OC)cc1O	–	5.71%
COC(=O)c1ccccc1OC	–	2.74% [at 115 µM]
CC(C)=CCC[C@](C)(O)C1CC[C@]2(C)C1[C@H](O)CC1[C@@]3(C)CC[C@H](O[C@@H]4O[C@H](CO)[C@@H](O)[C@H](O)[C@H]4O[C@@H]4O[C@H](CO)[C@@H](O)[C@H](O)[C@H]4O)C(C)(C)C3CC[C@]12C (stereo not given in full)	–	4.04%
COC(=O)c1ccc(N2CC3CNC(=O)C2(C(=O)OC)N3C)cc1 (stereo not given)	–	16.3%
CC/C=C\CCOC(=O)CCCCC	–	10% [at 115 µM]
CC(=O)O[C@@]1(C)C[C@@H](O)[C@]2(O)C=CO[C@@H](O[C@@H]3O[C@H](CO)[C@@H](O)[C@H](O)[C@H]3O)[C@@H]21	–	-16.3%
C=C1C[C@H](O)[C@@H]2[C@H](OC(=O)[C@H]2C)[C@H]2[C@H](C)[C@@H](O)C[C@@H]12	–	13%
CNCCO	–	-4.19%
O=C(OCC1OC(Oc2ccc(O)cc2)C(O)C(O)C1O)c1ccccc1 (stereo not given)	–	9.67%
COc1ccc(C(=O)OC2CC3CC[C@H](C2)N3C(C)=O)cc1OC (stereo not given in full)	–	7%
COc1cc2c(=O)c(-c3ccc(O)cc3)coc2cc1OC1OC(CO)C(O)C(O)C1O (stereo not given)	–	-1.93%
CCCC(=O)OC	–	4.78% [at 115 µM]
CCOC(=O)c1c(C)nc(C)c(C(=O)OCC)c1-c1ccccc1	–	1.11%
CCOC(=O)[C@H](CCc1ccccc1)N[C@@H](C)C(=O)N1CCCC1C(=O)O (stereo not given in full)	–	-4.19%
